Several values for one entry are separate records, joined by “and”; a condition that tells them apart may be missing. Identical values can stand only once. About 940 (45%) of roughly 2,100 compounds were called active. Not shown: some 48% with an inconclusive outcome. So high a share suggests a set chosen from earlier hits. The list shows a part of the results. Unmarked numbers belong to inactive results. Calls follow the shape of the dose curve; as a rule, active = well fitted inhibition curve with a large enough effect; inconclusive = small, poorly fitted or top-dose-only effect; inactive = no such curve, though single readings can be large or run the other way.
Assay: Confirmatory qHTS for Inhibitors of ATXN expression; also: nearly all actives have a fitted effect of over 65% in size;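 as to activity change, negative = inhibition: 0% = DMSO vehicle wells and -100% = medium-only wells without cells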
Settings: ATXN2-luciferase reporter cells, luminescence, 24 h; series mostly up to 11.5 µM; activity change, negative = inhibition: at the top concentration
Method in brief: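 Cells carrying ATXN2-luciferase reporter exposed 24 h at 37 C to compound. Viability then read by CellTiter-Fluor (25 uM GF-AFC, 30 min), followed by SteadyGlo luminescence; medium-only wells set 100% inhibition.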
Potency is read from the fitted curve at half-maximal effect.

Row | Structure (SMILES) | Potency | activity change, negative = inhibition
1 | FC(F)(F)c1nc(-c2cccs2)ncc1-c1nnnn1-c1ccc(Cl)cc1 | 20 µM (active) | –
2 | C[n+]1c2cc(N)ccc2cc2ccc(N)cc21 | 4.47 µM (active) and 3.55 µM (active) | –
3 | OC(CN1CCCCC1)Cn1c2ccc(Cl)cc2c2cc(Cl)ccc21 (stereo not given) | 3.16 µM (active) | –
4 | COc1cc(C(=O)N/N=C(\c2ccccc2)c2ccccn2)cc(OC)c1OC | 0.355 µM (active) | –
5 | CC1CCN(Cc2c(C(=O)N/N=C/c3cc(Cl)ccc3O)nnn2-c2nonc2N)CC1 | 3.55 µM (active) | –
6 | CCN(CC)CCNC(=O)CCc1c(C)nc2c(c(C)nn2-c2ccc(C)cc2)c1C | 3.16 µM (active) | –
7 | O=C(/C=C\c1ccccc1)NCC(=O)N/N=C/c1ccc(O)cc1O | 15.8 µM (active) | –
8 | O=C(Cc1ccc(-c2ccccc2)cc1)Nc1ccccn1 | 15.8 µM (active) | –
9 | CCC1=C(CC2NCCc3ccccc32)CC2c3cc(OC)c(OC)cc3CCN2C1 (stereo not given) | 8.91 µM (active) | –
10 | COc1ccc(OCc2cccc(C(=O)Nn3cc([N+](=O)[O-])cn3)c2)cc1 | 0.398 µM (active) | –
11 | CC(=O)c1ccc(N2CCN(CC(O)COC(c3ccccc3)c3ccccc3)CC2)cc1 (stereo not given) | – | -21.7%
12 | O=C(NC(=S)N1CCN(c2ccc(F)cc2)CC1)c1cccs1 | – | -6.64%
13 | COc1ccc(-c2cc(CNc3nc(NC(C)C)nc4cc(-c5ccccc5)sc34)on2)cc1 | 11.2 µM (active) | –
14 | COc1cc(Br)cc(/C=N/NC(=O)Cc2ccc(C(F)(F)F)cc2[N+](=O)[O-])c1O | 10 µM (active) | –
15 | Cc1cc(OCc2nc(N)nc(N)c2-c2ccc(Cl)c(Cl)c2)ccc1[N+](=O)[O-] | 2.51 µM (active) | –
16 | CCC(C)(C)c1ccc(OCCCC[n+]2ccccc2)c(C(C)(C)CC)c1 | 3.16 µM (active) | –
17 | O=C(NCc1ccccc1)C1=C[C@@H](c2csc3ccccc23)C[C@@H](OCCCCO)O1 | 3.55 µM (active) | –
18 | Cc1cc(C(=O)CN2C(=O)c3ccccc3S2(=O)=O)c(C)n1CC1CCCO1 (stereo not given) | 0.355 µM (active) | –
19 | COc1ccc(CC(=O)Nc2nc(-c3ccc(OC)c(OC)c3)cs2)cc1OC | 3.16 µM (active) | –
20 | NC(=O)c1c(NC(=O)c2ccc(S(=O)(=O)N3CCOCC3)cc2)sc2c1CCCCC2 | – | -23.6%
21 | Cc1cccc(/C=N/NC(=O)c2c(-c3ccccc3)noc2C)c1O | 1.26 µM (active) | –
22 | O=C1N/C(=N/N=C/c2ccccc2O)SC1Cc1ccc(F)cc1 (stereo not given) | 15.8 µM (active) | –
23 | CC(=O)Nc1cc(-c2ccc(C(=O)NC3CC3)cc2)cn2c(-c3cccc(C(C)=O)c3)cnc12 | – | -13.8% [at 57.5 µM]
24 | Cc1ccc2nc(NNC(=O)c3ccc(S(=O)(=O)N4CCc5ccccc5C4)cc3)sc2c1 | 2.51 µM (active) | –
25 | O=C(CN1CCOCC1)N/N=C/c1c(O)ccc2ccccc12 | 7.08 µM (active) | –
26 | O=c1c2ccc(Cl)cc2nc(-c2cccc(C(F)(F)F)c2)n1O | 2.51 µM (active) | –
27 | N#C/C(=C\C=C\c1ccccc1[N+](=O)[O-])C(=O)NC1CCCCC1 | 17.8 µM (active) | –
28 | CCOC(=O)c1c(C)oc2c(F)c(F)c(F)c(F)c2c1=O | 3.98 µM (active) | –

Row | Structure (SMILES) | Potency | activity change, negative = inhibition
29 | COc1ccc(S(=O)(=O)N(C)C)cc1NC(=O)C1CCN(c2ncnc3sc(C)c(C)c23)CC1 | 22.4 µM (active) | –
30 | O=C(N/N=C/c1cc(Br)cc([N+](=O)[O-])c1O)c1ccc(NC(=O)c2ccc(F)cc2)cc1 | 3.16 µM (active) | –
31 | O=C(CN1C(=O)c2ccccc2S1(=O)=O)N1CCc2ccccc21 | 0.447 µM (active) | –
32 | O=C(Nc1ccc(OCC(F)(F)C(F)F)c(C(F)(F)F)c1)c1ccc(Cl)cc1 | 3.55 µM (active) | –
33 | CCOc1ccc(NCc2cccn2-c2nnc(N3CCC(C(=O)NCCCN4CC(C)CC(C)C4)CC3)s2)cc1 (stereo not given) | 3.16 µM (active) | –
34 | O=S(=O)(c1ccccc1)N1CCN(c2ccnc3cc(Cl)ccc23)CC1 | 25.1 µM (active) | –
35 | O=[N+]([O-])c1ccc(O)c(/C=N/Nc2ccccn2)c1 | 0.631 µM (active) | –
36 | O=C(CCCOc1ccc(Cl)cc1Cl)N/N=C/c1ccccc1O | 2.82 µM (active) | –
37 | COc1ccc(-c2noc(CCCC(=O)NC3CCCC3)n2)cc1 | 8.91 µM (active) | –
38 | COC(=O)c1ccccc1COc1cccn2c(N(C)Cc3cccs3)c(C)nc12 | 28.2 µM (active) | –
39 | COc1cccc(-c2cc3nc(-c4ccccc4)cc(N4CCN(C(=O)c5ccoc5)CC4)n3n2)c1 | 2.82 µM (active) | –
40 | COC(=O)c1ccccc1S(=O)(=O)NNC(=O)Nc1ccccc1 | – | -24.3%
41 | Cc1ccc(-c2cc(-c3ccccc3)nc(NN)n2)cc1 | 35.5 µM (active) | –
42 | O=C(Nc1ccc(Cl)cc1)Nc1nc(-c2sccc2Br)cs1 | 6.31 µM (active) | –
43 | O=C(CSc1nnc(-c2ccc(Br)cc2)o1)Nc1cccc(C(=O)O)c1 | 3.16 µM (active) | –
44 | Cc1ccc(C(=O)N/C(=C/c2ccc(-c3ccc([N+](=O)[O-])cc3)o2)C(=O)NCCCN(C)C)cc1 | 25.1 µM (active) | –
45 | Cc1cc(C(=O)CN2C(=O)c3ccccc3S2(=O)=O)c(C)n1C(C)C | 1.58 µM (active) | –
46 | O=c1c(O)c(-c2ccccc2)oc2ccccc12 | – | -8.49%
47 | CC(C)CC(N)c1csc(NC(=O)Nc2ccccc2C(C)(C)C)n1 (stereo not given) | 3.16 µM (active) | –
48 | O=C(N/N=C\c1c(O)ccc2ccccc12)c1ccc(S(=O)(=O)N2CCCCC2)cc1 | 0.501 µM (active) | –
49 | Cc1ccc(S(=O)(=O)c2c(N)n(CC3CCOC3)c3nc4ccccc4nc23)cc1 (stereo not given) | – | -14.3%
50 | Cc1ccccc1C(=O)N1CCN(c2ccc(NC(=O)c3ccc4c(c3)OCCO4)cc2)CC1 | 3.98 µM (active) | –
51 | O=C(CN1CCCC1)N/N=C/c1c(O)ccc2ccccc12 | 1.78 µM (active) | –
52 | CCC(=O)NC(c1cc(Cl)c2cccnc2c1O)C(C)C (stereo not given) | 2.82 µM (active) | –
53 | CCCCC1C(=O)CC[C@H]2[C@@H]1CC(=O)[C@@H]2C/C=C\CCCC(=O)O (stereo not given in full) | – | -21.7%
54 | CN[C@H]1C[C@H]2c3[nH]c4ccc(-c5ccc(OC)cc5)cc4c3CCN2C(=O)[C@H]1[C@H](C)O | 3.16 µM (active) | –
55 | COC1=CC(=O)C=C(OC)C1(O)CC(C)=O | – | -9.18% [at 57.5 µM]

Source: PubChem BioAssay AID1745848 (National Center for Advancing Translational Sciences (NCATS), 2022)
